Source: PubChem (National Center for Advancing Translational Sciences (NCATS))
NS1 function inh – influenza NS1 inhibition; Potency, µM (doses to about 46.1 µM), without a hit: at the highest dose activity, positive = more growth; actives 0.4% (n = 270,000); AID 2326; note: potency is the fitted concentration of half-maximal effect; actives are rising curves; nearly all actives have a fitted effect of over 50% in size
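OD600 was taken as the measure of yeast growth restored by compound in an NS1-expressing S. cerevisiae strain. Cells had been washed out of glucose medium and diluted 1:100 into galactose -URA medium, pH 6.0.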
CHX counter – counter-screen for Shiga toxin inhibitors: cycloheximide protein synthesis inhibition; cell reporter, cycloheximide protein synthesis inhibition counterscreen; max response, %; actives 12% (n = 300,000); in the data active = max response mostly above about 13%, no sharp cut-off; inactive = mostly below about 14%; note: read at 38.3 µM for the half of the compounds with a filed dose; 0% is about no effect
SARS PLpro yeast-1 – inhibitors of SARS-CoV papain-like protease in yeast | S. cerevisiae expressing SARS-CoV PLpro, growth rescue | Potency, µM (top dose mostly 32.9 µM), for the others: top-dose activity, positive = growth rescue, usual class: activators | actives 0.19% (n = 330,000) | AID 485353; note: potency is the fitted concentration of half-maximal effect; 0% is about no effect; nearly all actives have a fitted effect of over 55% in size
Shiga inhibitor – inhibitors of Shiga toxin in Vero cells | AID 2315 | actives 9.2% (n = 290,000) | inhibition, % at 38.7 µM | Vero cells, Shiga toxin protein synthesis inhibition reporter; in the data active = inhibition mostly above about 28%, no sharp cut-off; inactive = mostly below about 43%; note: 0% is about no effect
SARS PLpro yeast-2 – Rescues yeast growth by inhibiting SARS-CoV PLpro. shares compounds with SARS PLpro yeast-1. yeast expressing SARS-CoV PLpro, growth phenotype rescue. calls only. actives 19% (n = 1,000). AID 652038; call rule not given here
* marks the source's active call; other numbers are inactive results; i = inactive; ? = inconclusive; nt = no result given; + = active, no number; ! = a repeat was not active. A selection: hits, their analogues and other compounds. The true share with any hit is near 12%. Unless noted, calls come from the whole dose curve.

SMILES	NS1 function inh	CHX counter	SARS PLpro yeast-1	Shiga inhibitor	SARS PLpro yeast-2
CCOC(=O)N1CCN(C(=O)CSCC(=O)Nc2nc(-c3ccc(Cl)s3)cs2)CC1	-13%	14*	13µM*	-15	?
COc1cccc(OCc2cc(C(=O)N3CCN(C4CCCCC4)C(=O)C3)no2)c1	-2%	9	-12%	15	nt
CCN(CC)S(=O)(=O)c1ccc(N/N=C/c2ccc(O)cc2O)nc1	11%	-1	5µM*	2	i
NCCCCCCC(O)(P(=O)(O)O)P(=O)(O)O	nt	-5	nt	10	nt
Cc1nn(C(C)C(=O)NCc2ccco2)c(C)c1[N+](=O)[O-] (centres undefined)	2%	-2	-2%	-17	nt
Cn1cc(/C=N/n2cnc3scc(-c4ccccc4)c3c2=O)c2ccccc21	13%	-7	?	-12	+
CN(C)c1cc[n+](CC(=O)Nc2cc(C(F)(F)F)ccc2Cl)cc1	0%	0	?	-6	i
COc1cc([N+](=O)[O-])cc(/C=N/NC(=O)C(C)Nc2cccc(C)c2)c1O (centres undefined)	-2%	-2	?	-7	?
COc1ccccc1OCC(=O)NNC(=O)c1ccc(F)c(S(=O)(=O)N2CCOCC2)c1	nt	nt	16%	nt	nt
CC1(C)CC(=O)C(C=NCCN2CCN(C(=S)Nc3ccccc3)CC2)=C(O)C1	-22%	-1	?	-3	i
Cc1c(C(=O)N(C)Cc2ccccc2)oc2c(Cl)cccc12	-38%	-1	-2%	-6	nt
Cc1cc(C)c2nc(NNC(=O)c3ccc(S(=O)(=O)N4CCc5ccccc5C4)cc3)sc2c1	?	1	5.6µM*	20	?
CCNC(=S)N/N=C/c1cccs1	2%	1	?	-5	+
CCCN(C(=O)Cc1c(C(=O)O)n(C)c2ccccc12)c1cccc(C)c1	0%	-4	-1%	-6	nt
Cc1ccc(S(=O)(=O)c2nc(NCCN(C)C)sc2Cl)cc1	8%	-5	?	-5	i
O=[N+]([O-])c1ccc(-c2c(O)c3ccccc3c3nc4ccccc4nc23)cc1	nt	-5	3%	-2	nt
Cc1ncc(CSC(=N)N)n1Cc1ccccc1	3%	nt	nt	nt	nt
O=C1Nc2ccccc2C1(O)Cc1ccccn1 (centres undefined)	1%	-2	0%	-1	nt
S=c1[nH]nc(-c2ccncc2)n1/N=C/c1ccccc1	17%	-2	?	-10	i
O=C(Nc1ccc(F)cc1)C(c1ccccc1)N1CCN(S(=O)(=O)c2ccccc2)CC1 (centres undefined)	22%	0	?	-18	i
COc1ccc(-c2cc(C(=O)Oc3ccc([N+](=O)[O-])cc3)c3ccccc3n2)cc1	6%	10	-6%	3	nt
COc1ccc(C(=O)Nc2ccc(Cl)c(S(=O)(=O)Nc3ccccc3OC)c2)cc1	28%	5	?	14	?
CC[n+]1c(/C=C(/C)SC)sc2ccccc21	6%	-2	3.5µM*	6	i
O=C(COC(=O)c1cc(Cl)ccc1O)NNC(=O)c1ccccc1F	nt	nt	2%	nt	nt
O=C1/C(=C/c2cccs2)N=C(c2cccs2)N1Nc1ccccc1	8%	6	?	3	i
SMILES	NS1 function inh	CHX counter	SARS PLpro yeast-1	Shiga inhibitor	SARS PLpro yeast-2
C[C@H](NC(=O)CNC(=O)[C@@H](NC(=O)[C@H](Cc1ccccc1)NC(=O)CNC(=O)CNC(=O)[C@@H](N)Cc1ccccc1)[C@@H](C)O)C(=O)N[C@@H](CCCN=C(N)N)C(=O)N[C@@H](CCCCN)C(=O)N[C@@H](CO)C(=O)N[C@@H](C)C(=O)N[C@@H](CCCN=C(N)N)C(=O)N[C@@H](CCCCN)C(N)=O	nt	-3	nt	-13	nt
CC(/C=C/c1ccccc1)=N\NC(N)=S	-48%	27*	13µM*	52*	+
Cc1ccc(C(O)(C(=O)NNc2ccc3ccccc3n2)c2ccc(C)cc2)cc1	15%	13*!	?	-3	i
CC1CC1C(=O)N(C)CC(=O)Nc1ccc(Cl)c(C(F)(F)F)c1 (centres undefined)	nt	nt	?	nt	i
COc1ccccc1NCC(=O)N/N=C/C=C/c1ccccc1	?	17	?	18	i
COc1ccc(CNC(=O)C2CC(c3ccc(OC)cc3)=NO2)cc1 (centres undefined)	-27%	-2	-5%	-5	nt
Cc1cc(OCC(=O)OCC(=O)NCCN2C(=O)CSC2=O)ccc1Cl	nt	nt	3%	nt	nt
CCc1ccc(N(CC(=O)NC2CCCC2)C(=O)CCC(=O)Nc2cc(C)on2)cc1	-11%	-2	14%	17	nt
O=C(c1ccccc1)N1CCN(C(=O)N2CCOCC2)CC1	7%	-4	?	-19	i
C=C(C)Cn1c(SCC(=O)N/N=C/c2c(O)ccc3ccccc23)nc2ccccc2c1=O	18%	5	10µM*	12	+
O=C(NNC1=C(C(=O)C(F)(F)F)CCC1)c1cccc(O)c1	7%	31*	14µM*	64*	i
CCCCNC(=O)N1CCc2ccccc2C1	-10%	3	3.2µM*	14	i
COc1ccc(Cl)cc1NC(=O)COC(=O)/C=C/c1c(C)nn(C2CCS(=O)(=O)C2)c1Cl (centres undefined)	8%	-1	?	-6	i
CC(C)(N)C(=O)N[C@@H]1C(=O)N2[C@@H]1SC(C)(C)[C@H]2C(=O)O	-6%	nt	nt	nt	nt
O=C1c2cccnc2Oc2ccc(Cl)cc2N1Cc1ccc(F)cc1	-2%	-6	3%	-13	nt
CCSC1=N/C(=C\c2cccnc2)C(=O)N1c1ccccc1	-31%	-2	8%	-11	nt
O=C(O)c1cc(-c2ccc(Cl)cc2)n(-c2cccc(Cl)c2)n1	0%	-1	1%	-6	nt
COc1ccccc1NS(=O)(=O)c1cc(Cl)ccc1OC	-18%	-4	-5%	-13	nt
O=[As](O)(O)c1ccc(NCc2ccccc2)cc1	1%	nt	nt	nt	nt
O=C(c1ccccc1)c1cnc(Nc2ccc(Cl)c(Cl)c2)s1	4%	8	1%	2	nt
Cc1nn(CC(=O)NC2(C)CCS(=O)(=O)C2)c(C)c1S(=O)(=O)N(C)C (centres undefined)	nt	nt	?	nt	i
CCCCNC(=O)C1CCN(S(=O)(=O)c2c(C)noc2/C=C\c2ccc(OC)cc2)CC1	0%	-4	?	-8	+
CC(C)C1Oc2ccccc2N(CC(=O)N(Cc2ccccn2)CC2CCCO2)C1=O (centres undefined)	-4%	-4	1.8µM*	-10	i
O=C(NCC(c1cccnc1)N1CCN(c2ccccc2F)CC1)C1CCCCC1 (centres undefined)	-10%	-3	?	-15	i
CCOC(=O)c1nn(-c2ccc3c(c2)CCN3C(C)=O)cc1O	-52%	21	-5%	40	nt
COc1ccc(S(=O)(=O)NC(C)C)cc1C(=O)N1CCOCC1	nt	1	-5%	-4	nt
O=C1CCc2cc(S(=O)(=O)NC3CCCCC3)cc3c2N1CC3	nt	nt	7%	nt	nt
CC1(C)NC(=O)N(c2ccc([N+](=O)[O-])c(C(F)(F)F)c2)C1=O	-2%	nt	nt	nt	nt
COc1ccc(C2C=C(C34CC5CC(CC(C5)C3)C4)NC(=S)N2)cc1OC (centres undefined)	19%	-3	14µM*	-10	+
O=C(Nc1cc(-c2ccccc2)nn1C1CCCCC1)c1ccc(Cl)cc1	nt	nt	?	nt	i
